# Experimental data from PubChem BioAssay (NCATS).
# Results filed as inconclusive are left out. Where a call stands in place of a potency, no number is given. Values without a mark were called inactive. Calls of active or inactive are those of the source. The call rests on the fitted dose curve; in most records, active means well fitted inhibition curve with a large enough effect; inconclusive means small, poorly fitted or top-dose-only effect; inactive means flat fitted curve, though single readings scatter.
# Columns and labels:
# [1] = qHTS profiling for inhibitors of Plasmodium falciparum proliferation (AID 504749); on all read-outs here: nearly all actives have a fitted effect of over 60% in size; details: P. falciparum in erythrocytes, SYBR Green DNA, 72 h; for activity, negative = inhibition: at 28.7 µM (top of the series)
# Outline: (§1)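 SYBR Green fluorescence of parasite DNA, read after lysis and overnight dark incubation, measured growth over 72 h in erythrocyte culture at 0.3% parasitemia and 2.5% hematocrit. Data normalised to DMSO and 0.29 uM artemisinin, with plate-drift correction.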
# [2] = system: 3D7; assay: as above; details: P. falciparum in erythrocytes, SYBR Green DNA, 72 h; series mostly up to 28.7 µM
# Outline: as §1
# [3] = system: 7G8; assay: as above; details: P. falciparum in erythrocytes, SYBR Green DNA, 72 h; series mostly up to 28.7 µM
# Outline: as §1
# [4] = system: AA1029; assay: as above; details: P. falciparum in erythrocytes, SYBR Green DNA, 72 h; series mostly up to 28.7 µM
# Outline: as §1
# [5] = system: AS120; assay: as above; details: P. falciparum in erythrocytes, SYBR Green DNA, 72 h; series mostly up to 28.7 µM
# Outline: as §1
# [6] = system: ATS189; assay: as above; details: P. falciparum in erythrocytes, SYBR Green DNA, 72 h; series mostly up to 28.7 µM
# Outline: as §1
# [7] = system: ATS95; assay: as above; details: P. falciparum in erythrocytes, SYBR Green DNA, 72 h; series mostly up to 28.7 µM
# Outline: as §1
# [8] = system: C2A; assay: as above; details: P. falciparum in erythrocytes, SYBR Green DNA, 72 h; series mostly up to 28.7 µM
# Outline: as §1
# [9] = system: CP185; assay: as above; details: P. falciparum in erythrocytes, SYBR Green DNA, 72 h; series mostly up to 28.7 µM
# Outline: as §1
# [10] = system: CP191; assay: as above; details: P. falciparum in erythrocytes, SYBR Green DNA, 72 h; series mostly up to 28.7 µM
# Outline: as §1
# [11] = system: CP192; assay: as above; details: P. falciparum in erythrocytes, SYBR Green DNA, 72 h; series mostly up to 28.7 µM
# Outline: as §1
# [12] = system: CP194; assay: as above; details: P. falciparum in erythrocytes, SYBR Green DNA, 72 h; series mostly up to 28.7 µM
# Outline: as §1
# [13] = system: CP201; assay: as above; details: P. falciparum in erythrocytes, SYBR Green DNA, 72 h; series mostly up to 28.7 µM
# Outline: as §1
# [14] = system: CP203; assay: as above; details: P. falciparum in erythrocytes, SYBR Green DNA, 72 h; series mostly up to 28.7 µM
# Outline: as §1
# [15] = system: CP211; assay: as above; details: P. falciparum in erythrocytes, SYBR Green DNA, 72 h; series mostly up to 28.7 µM
# Outline: as §1
# [16] = system: CP215; assay: as above; details: P. falciparum in erythrocytes, SYBR Green DNA, 72 h; series mostly up to 28.7 µM
# Outline: as §1
# [17] = system: CP217; assay: as above; details: P. falciparum in erythrocytes, SYBR Green DNA, 72 h; series mostly up to 28.7 µM
# Outline: as §1
# [18] = system: CP237; assay: as above; details: P. falciparum in erythrocytes, SYBR Green DNA, 72 h; series mostly up to 28.7 µM
# Outline: as §1
# [19] = system: CP238; assay: as above; details: P. falciparum in erythrocytes, SYBR Green DNA, 72 h; series mostly up to 28.7 µM
# Outline: as §1
# [20] = system: CP247; assay: as above; details: P. falciparum in erythrocytes, SYBR Green DNA, 72 h; series mostly up to 28.7 µM
# Outline: as §1
# Potency means the concentration at half of the fitted maximal effect.
smiles,measurement,setting,value
C[N+](C)(C)CCOC(=O)CCC(=O)OCC[N+](C)(C)C,"activity, negative = inhibition",[1]; parasite line A,1.72%
same,"activity, negative = inhibition",[1]; parasite line B,1.32%
same,Potency,[2],inactive
same,Potency,[3],inactive
same,Potency,[4],inactive
same,Potency,[5],inactive
same,Potency,[6],inactive
same,Potency,[7],inactive
same,Potency,[8],inactive
same,Potency,[9],inactive
same,Potency,[10],inactive
same,Potency,[11],inactive
same,Potency,[12],inactive
same,Potency,[13],inactive
same,Potency,[14],inactive
same,Potency,[15],inactive
same,Potency,[16],inactive
same,Potency,[17],inactive
same,Potency,[18],inactive
same,Potency,[19],inactive
same,Potency,[20],inactive
O=C(O)CP(=O)(O)O,"activity, negative = inhibition",[1]; parasite line A,3.45%
same,"activity, negative = inhibition",[1]; parasite line B,-17.2%
same,Potency,[2],inactive
same,Potency,[3],inactive
same,Potency,[4],inactive
same,Potency,[5],inactive
same,Potency,[6],inactive
same,Potency,[7],inactive
same,Potency,[8],inactive
same,Potency,[9],inactive
same,Potency,[10],inactive
same,Potency,[11],inactive
same,Potency,[12],inactive
same,Potency,[13],inactive
same,Potency,[15],inactive
same,Potency,[16],inactive
same,Potency,[17],inactive
same,Potency,[18],inactive
same,Potency,[19],inactive
same,Potency,[20],inactive
CCCN(CCC)CCc1cccc2c1CC(=O)N2,"activity, negative = inhibition",[1]; parasite line A,-9.53%
same,"activity, negative = inhibition",[1]; parasite line B,-8.71%
same,Potency,[2],inactive
same,Potency,[3],inactive
same,Potency,[4],inactive
same,Potency,[5],inactive
same,Potency,[6],inactive
same,Potency,[7],inactive
same,Potency,[8],inactive
same,Potency,[9],inactive
same,Potency,[10],inactive
same,Potency,[11],inactive
same,Potency,[12],inactive
same,Potency,[13],inactive
same,Potency,[15],inactive
same,Potency,[16],inactive
same,Potency,[17],inactive
same,Potency,[18],inactive
same,Potency,[19],inactive
same,Potency,[20],inactive
CCN1CCc2nc(N)oc2CC1,"activity, negative = inhibition",[1]; parasite line A,1.51%
same,"activity, negative = inhibition",[1]; parasite line B,1.64%
same,Potency,[2],inactive
same,Potency,[3],inactive
same,Potency,[4],inactive
same,Potency,[5],inactive
same,Potency,[6],inactive
same,Potency,[7],inactive
same,Potency,[8],inactive
same,Potency,[9],inactive
same,Potency,[10],inactive
same,Potency,[11],inactive
same,Potency,[12],inactive
same,Potency,[13],inactive
same,Potency,[15],inactive
same,Potency,[16],inactive
same,Potency,[17],inactive
same,Potency,[18],inactive
same,Potency,[19],inactive
same,Potency,[20],inactive
COCC(=O)O[C@]1(CCN(C)CCCc2nc3ccccc3[nH]2)CCc2cc(F)ccc2[C@@H]1C(C)C,Potency,[1]; parasite line A,3.55 µM (active)
same,Potency,[1]; parasite line B,5.01 µM (active)
same,Potency,[2],7.94 µM (active)
same,Potency,[3],1.12 µM (active)
same,Potency,[4],0.794 µM (active)
same,Potency,[5],1.26 µM (active)
same,Potency,[6],3.98 µM (active)
same,Potency,[7],1.26 µM (active)
same,Potency,[8],0.562 µM (active)
same,Potency,[9],4.47 µM (active)
same,Potency,[10],4.47 µM (active)
same,Potency,[11],5.36 µM (active)
same,Potency,[12],6.01 µM (active)
same,Potency,[13],8.49 µM (active)
same,Potency,[14],1.9 µM (active)
same,Potency,[15],4.26 µM (active)
same,Potency,[16],4.26 µM (active)
same,Potency,[17],2.51 µM (active)
same,Potency,[18],0.199 µM (active)
same,Potency,[19],4.47 µM (active)
same,Potency,[20],3.55 µM (active)
O=C(O)CN(CCOCCOCCN(CC(=O)O)CC(=O)O)CC(=O)O,"activity, negative = inhibition",[1]; parasite line A,8.03%
same,"activity, negative = inhibition",[1]; parasite line B,13.7%
same,Potency,[2],inactive
same,Potency,[3],inactive
same,Potency,[4],inactive
same,Potency,[5],inactive
same,Potency,[6],inactive
same,Potency,[7],inactive
same,Potency,[8],inactive
same,Potency,[9],inactive
same,Potency,[10],inactive
same,Potency,[11],inactive
same,Potency,[12],inactive
same,Potency,[13],inactive
same,Potency,[14],inactive
same,Potency,[15],inactive
same,Potency,[16],inactive
same,Potency,[17],inactive
same,Potency,[18],inactive
same,Potency,[19],inactive
same,Potency,[20],inactive
C[N+](C)(C)CCCCCCCCCC[N+](C)(C)C,Potency,[1]; parasite line A,3.98 µM (active)
same,Potency,[1]; parasite line B,1.58 µM (active)
same,Potency,[2],5.62 µM (active)
same,Potency,[3],5.01 µM (active)
same,Potency,[4],5.62 µM (active)
same,Potency,[5],3.16 µM (active)
same,Potency,[6],4.47 µM (active)
same,Potency,[7],3.16 µM (active)
same,Potency,[8],5.62 µM (active)
same,Potency,[9],4.47 µM (active)
same,Potency,[10],3.55 µM (active)
same,Potency,[11],1.9 µM (active)
same,Potency,[12],2.13 µM (active)
same,Potency,[13],3.38 µM (active)
same,Potency,[14],1.69 µM (active)
same,Potency,[15],1.69 µM (active)
same,Potency,[16],4.26 µM (active)
same,Potency,[17],3.55 µM (active)
same,Potency,[18],3.16 µM (active)
same,Potency,[19],5.01 µM (active)
same,Potency,[20],5.01 µM (active)
CCN1CCC[C@H]1CNC(=O)c1c(O)c(Cl)cc(Cl)c1OC,"activity, negative = inhibition",[1]; parasite line A,0.765%
same,"activity, negative = inhibition",[1]; parasite line B,14.7%
same,Potency,[2],inactive
same,Potency,[3],inactive
same,Potency,[4],inactive
same,Potency,[5],inactive
same,Potency,[6],inactive
same,Potency,[7],inactive
same,Potency,[8],inactive
same,Potency,[9],inactive
same,Potency,[10],inactive
same,Potency,[11],inactive
same,Potency,[12],inactive
same,Potency,[13],inactive
same,Potency,[15],inactive
same,Potency,[16],inactive
same,Potency,[17],inactive
same,Potency,[18],inactive
same,Potency,[19],inactive
same,Potency,[20],inactive
NC/C=C/C(=O)O,"activity, negative = inhibition",[1]; parasite line A,13.5%
same,"activity, negative = inhibition",[1]; parasite line B,11.1%
same,Potency,[2],inactive
same,Potency,[3],inactive
same,Potency,[4],inactive
same,Potency,[5],inactive
same,Potency,[6],inactive
same,Potency,[7],inactive
same,Potency,[8],inactive
same,Potency,[9],inactive
same,Potency,[10],inactive
same,Potency,[11],inactive
same,Potency,[12],inactive
same,Potency,[13],inactive
same,Potency,[14],inactive
same,Potency,[15],inactive
same,Potency,[16],inactive
same,Potency,[17],inactive
same,Potency,[18],inactive
same,Potency,[19],inactive
same,Potency,[20],inactive
CCN(Cc1ccncc1)C(=O)C(CO)c1ccccc1 (stereo not drawn),"activity, negative = inhibition",[1]; parasite line A,3.05%
same,"activity, negative = inhibition",[1]; parasite line B,-7.78%
same,Potency,[2],inactive
same,Potency,[3],inactive
same,Potency,[4],inactive
same,Potency,[5],inactive
same,Potency,[6],inactive
same,Potency,[7],inactive
same,Potency,[8],inactive
same,Potency,[9],inactive
same,Potency,[10],inactive
same,Potency,[11],inactive
same,Potency,[12],inactive
same,Potency,[13],inactive
same,Potency,[14],inactive
same,Potency,[15],inactive
same,Potency,[16],inactive
same,Potency,[17],inactive
same,Potency,[18],inactive
same,Potency,[19],inactive
same,Potency,[20],inactive
C[N+](C)(C)CCOC(N)=O,"activity, negative = inhibition",[1]; parasite line A,16.8%
same,"activity, negative = inhibition",[1]; parasite line B,9.29%
same,Potency,[2],inactive
same,Potency,[3],inactive
same,Potency,[4],inactive
same,Potency,[5],inactive
same,Potency,[6],inactive
same,Potency,[7],inactive
same,Potency,[8],inactive
same,Potency,[9],inactive
same,Potency,[10],inactive
same,Potency,[11],inactive
same,Potency,[12],inactive
same,Potency,[13],inactive
same,Potency,[14],inactive
same,Potency,[15],inactive
same,Potency,[16],inactive
same,Potency,[17],inactive
same,Potency,[18],inactive
same,Potency,[19],inactive
same,Potency,[20],inactive
CCCCNC(=O)NS(=O)(=O)c1ccc(C)cc1,"activity, negative = inhibition",[1]; parasite line A,1.62%
same,"activity, negative = inhibition",[1]; parasite line B,0.192%
same,Potency,[2],inactive
same,Potency,[3],inactive
same,Potency,[4],inactive
same,Potency,[5],inactive
same,Potency,[6],inactive
same,Potency,[7],inactive
same,Potency,[8],inactive
same,Potency,[9],inactive
same,Potency,[10],inactive
same,Potency,[11],inactive
same,Potency,[12],inactive
same,Potency,[13],inactive
same,Potency,[14],inactive
same,Potency,[15],inactive
same,Potency,[16],inactive
same,Potency,[17],inactive
same,Potency,[18],inactive
same,Potency,[19],inactive
same,Potency,[20],inactive
